Sm TGR block: qHTS Assay for the Inhibitors of Schistosoma Mansoni Peroxiredoxins | Schistosoma mansoni thioredoxin glutathione reductase (TGR), Q962Y6 | purified TGR, DTNB reduction, TNB absorbance 405 nm | Potency, µM (series often up to 114 µM), for inactives: at the top dose activity change, negative = inhibition, hits mostly inhibitors | 360,000 compounds, 3% hits; note: nearly all actives have a fitted effect of over 60% in size
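First, TGR (20 nM dispensed) and NADPH were mixed with compound. Second, a 15 min room-temperature incubation followed. Third, further NADPH and then DTNB were added to start the reaction. Finally, TNB absorbance was monitored kinetically.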
HCV inhibitor: qHTS Assay for Inhibitors of Hepatitis C Virus (HCV) | AID 651820, 2012 | Potency, µM (doses to about 41.8 µM), without a hit: top-dose activity change, negative = inhibition, hits mostly inhibitors | 340,000 compounds, 3.4% hits | Huh7.5.1 HCVcc-Cre infection, luciferase reporter, 44 h
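Reporter virus HCVcc-Cre (~0.5 moi) infects cells exposed to compound; seeding density 1,000 cells/well with 4 h settling beforehand. Luminescence, 15 sec read, taken 44 h post-infection following a 15 min RT substrate incubation.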
Marburg entry inh: qHTS for inhibitors of binding or entry into cells for Marburg Virus. Marburg virus pseudotyped entry inhibition, cell reporter. Potency, µM (highest dose often 37.8 µM), for the others: top-dose activity change, negative = inhibition, most hits filed as inhibitors. 300,000 compounds, 1.8% hits. AID 540276, 2011; calls by dose curve; tested in HEK293 cells
Lassa entry inh: qHTS for Inhibitors of binding or entry into cells for Lassa Virus; Potency, µM (doses to about 37.9 µM), for inactives: at the top dose activity change, negative = inhibition, most hits filed as inhibitors; 300,000 compounds, 1.2% hits; AID 540256, 2011; Lassa virus pseudotype entry inhibition, cell reporter; calls by dose curve; tested in HEK293 cells; note: nearly all actives have a fitted effect of over 50% in size
FMDV inh: High Throughput Screening for Foot and Mouth Disease Virus Antivirals | FMDV antiviral cell-based qHTS | Potency, µM (top dose mostly 57.9 µM), for the others: top-dose activity change, negative = inhibition, usual class: inhibitors | 410,000 compounds, 1.2% hits; calls by dose curve; tested in HEK293T cells; note: read-out not given here; nearly all actives have a fitted effect of over 45% in size
RE007 growth inh: qHTS Assay for Inhibitors of the HIV-1 protein Vpr; Potency, µM (highest dose often 92.2 µM), for the others: at the highest dose activity change, negative = less growth, usual class: inhibitors; 360,000 compounds, 0.21% hits; S. pombe RE007 Vpr strain, BacTiter-Glo ATP luminescence, 24 h; active = well fitted falling curve with a large enough effect; inconclusive = small, poorly fitted or top-dose-only effect; inactive = no such curve, though single readings can be large or run the other way; note: nearly all actives have a fitted effect of over 50% in size
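Fission yeast strain RE007, carrying one chromosomally integrated HIV-1 vpr copy, was seeded at OD 0.01 in PMG+AL medium with 23 nL pinned compound. After 24 h at 30 °C and 99% humidity, viability was read by BacTiter-Glo luminescence.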
Starred values were filed as active, the others as inactive; u = inconclusive; x = no result given; [ ] = remark or other dose. Rows were chosen to be rich in hits. Some 7.2% of all compounds tested hit in one or more screens of this group. Unless noted, calls come from the whole dose curve; as a rule, active = well fitted curve in the direction sought with a large enough effect; inconclusive = small, poorly fitted or top-dose-only effect, or another doubt; inactive = no such curve, though single readings can be large; an effect the other way counts as inactive or inconclusive. % is set by controls: 0 for no effect and ±100 for the full control effect; potency is the fitted concentration of half-maximal effect.

SMILES | Sm TGR block | HCV inhibitor | Marburg entry inh | Lassa entry inh | FMDV inh | RE007 growth inh
COc1cc(NC(=O)C2CC(c3c(F)cccc3Cl)=NO2)cc(OC)c1OC (configuration not stated) | -13.9% | 25.1µM* | u | -14.1%[46.1 µM] | 25.1µM* | -4.2%
CC(=O)c1cccc(NC(=O)C2Cc3c(-c4ccc(Cl)cc4)ccnc3O2)c1 (configuration not stated) | x | x | x | x | 35.5µM* | -21.4%
CC1=Nc2ccccc2N=C(NC(=O)CSC(=S)N2CCN(C)CC2)C1c1ccccc1 (configuration not stated) | 2.9% | -8.7% | u | -14.3% | -16.9% | 1.6%
O=C(Nc1ccccc1)Nc1cccc(C(F)(F)F)c1 | -13.0% | u | -6.5%[46.1 µM] | -14.9% | 5.4% | 13.3%
c1ccc(-c2ccncc2)cc1 | x | -5.0% | x | x | -9.9% | -5.2%
COc1nc(OC)nc(Oc2ccc(Cl)cc2[N+](=O)[O-])n1 | 20.7% | u | -2.4% | -3.3% | -16.9% | 2.3%
C/C(=N\NC(=O)c1ccccc1)c1ccc(NC(=O)C(F)(F)F)cc1 | x | x | 0.3%[46.1 µM] | x | x | x
CC(=O)n1cc(/C=N/NC(=O)c2sc(C)nc2C)c2ccccc21 | 5.1% | -22.2% | -16.5% | 0.3% | 0.0% | 5.5%
CCOc1ccc(NC(=S)NC(=O)/C=C/c2ccco2)cc1 | 22.4µM* | u | u | -8.0% | 12.3% | -6.9%
CC(C)(C)c1ccc(C(=O)Nc2ccc(-c3nc4cc(Cl)ccc4o3)cc2)cc1 | -2.6% | x | x | -0.2%[46.1 µM] | -6.5% | x
CCOC(=O)c1c(C)[nH]c(C)c1S(=O)(=O)NCC(=O)N1CCN(c2ccccc2OC)CC1 | 5.4% | x | x | 5.9%[46.1 µM] | -13.9% | x
CCc1cnc2c(c1SCc1ccccc1C)c(=O)n(C)c(=O)n2C | -0.7% | x | x | 0.3%[46.1 µM] | 0.0% | x
CC(=O)c1c(C)[nH]c(C(=O)OCC(=O)Nc2cc(C(F)(F)F)ccc2N2CCOCC2)c1C | 0.0% | -20.6% | u | 22.4µM* | -5.7% | 5.1%
O=C(CSc1ccc(-c2ccccc2)nn1)N1CCCCC1 | 15.8% | -1.0% | -4.2%[46.1 µM] | x | 52.8% | 3.1%
Cc1csc(NC(=O)CSc2ncnc3c2cnn3-c2ccccc2Cl)n1 | -4.0% | 17.8µM* | 12.6µM* | u | 14.1µM* | -11.9%
S=C(NCCCc1ccccc1)Nc1ccccc1 | -31.5% | -7.5% | 7.1%[46.1 µM] | -20.3%[46.1 µM] | 0.0% | 4.9%
Cc1nc2ccc(NC(=O)c3ccccc3)cc2c(=O)n1Cc1ccc(F)cc1 | x | x | x | x | 28.2µM* | -9.0%
CCN(CC)CCC(=O)Nc1ccc2c(c1)N(C(=O)CN(CC)CC)c1ccccc1CC2 | -14.6% | u | 6.31µM* | u | -17.2% | -8.1%
O=C(CSc1nc2c([nH]c3ccccc32)c(=O)n1-c1ccccc1)Nc1ccc(Cl)c(Cl)c1 | -1.8% | x | x | -8.2%[46.1 µM] | u | x
Cc1c(Cl)cccc1NC(=O)c1ccc2c(c1)CCCN2S(C)(=O)=O | 1.3% | x | 21.9%[46.1 µM] | 22.0%[46.1 µM] | u | x
CC(=O)Nc1ccc(S(=O)(=O)Oc2ccc(/C=N/NC(=O)c3ccc(Cl)cc3)cc2)cc1 | 10.6% | 3.98µM* | -12.9% | -1.0% | u | 4.0%
O=C(CCN1CCC(c2ccccc2)C1)c1cccs1 (configuration not stated) | -54.2% | u | u | u | 11.1% | -9.2%
CCOC(=O)c1cnc2ccc(OC)cc2c1NCc1ccccc1 | -1.0% | u | u | 25.3% | -6.8% | -5.7%
O=C(Nc1ccncc1)c1ccc(Cl)c(S(=O)(=O)N2CCCCC2)c1 | -5.2% | 10µM* | u | u | u | -6.2%
Cc1cccc(NC(=O)CSc2nc3ccccc3nc2N2CCC(C)CC2)c1 | -4.2% | x | 1.12µM* | u | -13.2% | x
O=C(NCCCCc1ccccc1)c1cccc(NC(=O)C2CCCC2)c1 | x | 8.91µM* | x | -21.8%[46.1 µM] | -17.2% | -8.7%
COC(=O)c1c(S(C)(=O)=O)nc(-c2ccccc2)[nH]c1=O | 25.1µM* | 5.5% | 9.5% | 14.3% | -17.7% | 13.5%
Oc1ccc2c3c1O[C@H]1c4[nH]c5ccccc5c4C[C@@]4(O)C(C2)N(CC2CC2)CCC314 (some centres not stated) | x | x | 16.4µM* | 18.3µM* | -18.3% | x

Screening data deposited in PubChem by National Center for Advancing Translational Sciences (NCATS).
